Inconclusive results are not listed. Calls of active or inactive are those of the source. Unless noted, calls follow the shape of the dose curve; as a rule, active = well fitted curve in the direction sought with a large enough effect; inconclusive = small, poorly fitted or top-dose-only effect, or another doubt; inactive = no such curve, though single readings can be large; an effect the other way counts as inactive or inconclusive. *1 amine or outer side, *2 acyl side, *3 side chain or, on linkers, in order; H or OH if unused. Where a SMILES comes first, the peptide text is derived from it. [ ]: non-standard residue; d: D form. X5 = CC(CC(O[*:1])C(=O)[*:2])C(=O)O; NMeV = CN[CH](C(=O)O)C(C)C; NMeA = CN[CH](C)C(=O)O; βAla = NCCC(=O)O
How the values were obtained:
[1] = P-glycoprotein substrates identified in KB-8-5-11 adenocarcinoma cell line, qHTS therapeutic library screen (AID 1346987); also: nearly all actives have a fitted effect of over 65% in size; also: potency is read from the fitted curve at half-maximal effect; as to activity change, negative = cytotoxicity: % is scaled to controls: 0 for no effect and ±100 for the full control effect
Procedure, shortened: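 KB-8-5-11: colchicine-selected sub-line of KB-3-1 over-expressing P-gp; assay medium lacked colchicine. 72 h drug exposure at 37 degree C, CellTiter-Glo.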

[2] = Primary qHTS for inhibitors of nuclear receptor binding SET domain protein 2 (NSD2) in an isogenic RCH-ACV NSD2 p.E1099K mutant (9B) (AID 1645876); also: nearly all actives have a fitted effect of over 70% in size; also: potency is read from the fitted curve at half-maximal effect
[3] = Primary qHTS for inhibitors of nuclear receptor binding SET domain protein 2 (NSD2) in an RCH-ACV wild type WT cells (2C) (AID 1645877); also: nearly all actives have a fitted effect of over 70% in size; also: potency is read from the fitted curve at half-maximal effect
[4] = tested on: CRL-7250; experiment: Cytotoxic Profiling of Annotated Libraries Using Quantitative High-Throughput Screening (AID 1296008); conditions: Five cell lines viability, CellTiter-Glo ATP luminescence, 48-72 h; max response: stronger effect = lower value; also: nearly all actives have a fitted effect of over 60% in size; also: potency is read from the fitted curve at half-maximal effect; as to max response: % is scaled to controls: 0 for no effect and ±100 for the full control effect
Procedure, shortened: (§1)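 Cells exposed to compounds for 48 or 72 hr at 37 degrees Celsius. Viability read as ATP-coupled luminescence with CellTiter-Glo after 10 min at room temperature.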

[5] = tested on: KB-3-1; experiment: as above; conditions: Five cell lines viability, CellTiter-Glo ATP luminescence, 48-72 h; max response: stronger effect = lower value
Procedure, shortened: as §1

[6] = tested on: HACAT; experiment: qHTS assay to identify novel small-molecules to repurpose for Merkel cell carcinoma treatment (AID 1296009); conditions: MCC and control cell lines, CellTiter-Glo viability, 72 h; at 44.8 µM (top of the series) unless noted; also: nearly all actives have a fitted effect of over 60% in size
Procedure, shortened: (§2)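 Cells were incubated with compound for 72 hr at 37 degree celsius before CellTiter-Glo addition. Luminescence was normalized with no-cell wells as full cytotoxicity and DMSO as baseline.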

[7] = tested on: NIH3T3; experiment: as above; conditions: MCC and control cell lines, CellTiter-Glo viability, 72 h; at 44.8 µM (top of the series) unless noted
Procedure, shortened: as §2

[8] = tested on: HeLa; experiment: Primary qHTS to identify gynecologic anti-cancer compounds using libraries of approved drugs and bioactive compounds (AID 1345084); conditions: Gynecologic cancer cell panel viability, ATPlite luminescence, 48 h; series mostly up to 57.5 µM; also: nearly all actives have a fitted effect of over 55% in size; also: potency is read from the fitted curve at half-maximal effect; as to activity change, negative = cytotoxicity: % is scaled to controls: 0 for no effect and ±100 for the full control effect
Procedure, shortened: (§3)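 48 h compound exposure at 37 C, 5% CO2; five-point qHTS. ATPlite luminescence readout of cell ATP.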

[9] = tested on: SKOV3; experiment: as above; conditions: Gynecologic cancer cell panel viability, ATPlite luminescence, 48 h; series mostly up to 57.5 µM
Procedure, shortened: as §3

[10] = P-glycoprotein substrates identified in KB-3-1 adenocarcinoma cell line, qHTS therapeutic library screen (AID 1346986); also: nearly all actives have a fitted effect of over 60% in size
Procedure, shortened: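 Compounds were tested in dose-response against KB-3-1 and KB-8-5-11 cells at 37 degree C for 72 h, and viability was measured by luminescence. AC50 values came from curve fitting with class-based activity calls.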

[11] = tested on: Zika virus NS2B-NS3 protease (unlinked complex); experiment: Primary screen GU Rhodamine qHTS for Zika virus inhibitors: Unlinked NS2B-NS3 protease assay (AID 1347159); also: % is scaled to controls: 0 for no effect and ±100 for the full control effect; nearly all actives have a fitted effect of over 60% in size
Procedure, shortened: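 Noncovalent NS2B hydrophilic domain/NS3 protease complex (25 nM final) in 10 mM Tris-HCl pH 8.0, 0.01% Tween 20, preincubated 15 min with compounds (up to 114 microM), then 1.5 microM Rhodamine110 substrate. Fluorescence change over 15 min fitted to 4-parameter Hill.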

[12] = biological target: Cytochrome P450 2C9 (Homo sapiens) (UniProt P11712); experiment: Cytochrome P450 family 2 subfamily C member 9 (CYP2C9) small molecule antagonists: luciferase biochemical (cell-free) qHTS assay (AID 1645842; active = well fitted curve in the direction sought with a large enough effect in the repeat runs; an effect the other way counts as inactive or inconclusive; also: nearly all actives have a fitted effect of over 55% in size; also: potency is read from the fitted curve at half-maximal effect; as to activity change, negative = inhibition: % is scaled to controls: 0 for no effect and ±100 for the full control effect)
Chain of Cytochrome P450 2C9 (Homo sapiens) (P11712 whole entry, looked up): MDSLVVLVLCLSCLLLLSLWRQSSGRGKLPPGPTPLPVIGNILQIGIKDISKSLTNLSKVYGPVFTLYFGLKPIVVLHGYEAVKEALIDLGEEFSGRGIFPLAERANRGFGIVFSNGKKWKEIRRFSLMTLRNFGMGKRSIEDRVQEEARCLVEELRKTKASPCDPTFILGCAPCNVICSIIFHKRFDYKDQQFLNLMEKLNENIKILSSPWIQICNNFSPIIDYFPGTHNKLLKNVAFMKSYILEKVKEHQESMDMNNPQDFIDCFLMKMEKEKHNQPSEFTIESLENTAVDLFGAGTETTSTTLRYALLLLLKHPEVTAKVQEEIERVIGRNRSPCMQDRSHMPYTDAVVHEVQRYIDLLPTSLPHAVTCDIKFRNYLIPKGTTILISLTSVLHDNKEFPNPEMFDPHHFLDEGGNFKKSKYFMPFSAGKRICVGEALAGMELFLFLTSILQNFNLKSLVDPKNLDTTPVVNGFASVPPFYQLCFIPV
Procedure, shortened: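 Luminescence, after 20 min with luciferin detection reagent, reflected CYP2C9 turnover during a 1 h NADPH-driven reaction at 37C. Enzyme-substrate mix contained 0.4% bovine serum albumin and was preincubated with compound 10 min at room temperature.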

[13] = biological target: Catechol O-methyltransferase (Homo sapiens) (UniProt P21964); experiment: Confirmatory Screen for Target Class Profiling of Small Molecule Inhibitors of Methyltransferases (AID 1745852); conditions: MTase-Glo luminescence, SAH detection, recombinant enzyme; measured here: COMT max response; stronger effect = lower value
Chain of Catechol O-methyltransferase (Homo sapiens) (P21964 whole entry, looked up): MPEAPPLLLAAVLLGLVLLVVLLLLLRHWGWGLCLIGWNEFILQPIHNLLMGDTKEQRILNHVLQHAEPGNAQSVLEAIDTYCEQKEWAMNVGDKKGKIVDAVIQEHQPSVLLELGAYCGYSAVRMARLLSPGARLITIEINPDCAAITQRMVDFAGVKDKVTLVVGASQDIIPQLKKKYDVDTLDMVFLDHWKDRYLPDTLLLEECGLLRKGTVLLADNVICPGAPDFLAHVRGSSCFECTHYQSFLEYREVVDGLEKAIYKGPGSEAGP

[14] = biological target: Guanidinoacetate N-methyltransferase (Homo sapiens) (UniProt Q14353); experiment: as above; conditions: activity change, negative = inhibition: at 57.3 µM (top of the series) unless noted
[15] = biological target: Nicotinamide N-methyltransferase (Homo sapiens) (UniProt P40261); experiment: as above; conditions: MTase-Glo luminescence, SAH detection, recombinant enzyme; measured here: NNMT max response; stronger effect = lower value
Chain of Nicotinamide N-methyltransferase (Homo sapiens) (P40261 whole entry, looked up): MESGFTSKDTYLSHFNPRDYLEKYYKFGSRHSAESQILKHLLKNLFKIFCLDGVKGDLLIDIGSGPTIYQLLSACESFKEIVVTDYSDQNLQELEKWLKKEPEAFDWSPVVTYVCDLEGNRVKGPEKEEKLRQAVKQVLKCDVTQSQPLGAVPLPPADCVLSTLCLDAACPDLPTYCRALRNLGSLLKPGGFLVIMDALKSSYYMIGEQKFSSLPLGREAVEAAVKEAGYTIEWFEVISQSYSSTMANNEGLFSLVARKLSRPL

[16] = biological target: Phenylethanolamine N-methyltransferase (Homo sapiens) (UniProt P11086); experiment: as above; conditions: MTase-Glo luminescence, SAH detection, recombinant enzyme; measured here: PNMT max response; stronger effect = lower value
Chain of Phenylethanolamine N-methyltransferase (Homo sapiens) (P11086 whole entry, looked up): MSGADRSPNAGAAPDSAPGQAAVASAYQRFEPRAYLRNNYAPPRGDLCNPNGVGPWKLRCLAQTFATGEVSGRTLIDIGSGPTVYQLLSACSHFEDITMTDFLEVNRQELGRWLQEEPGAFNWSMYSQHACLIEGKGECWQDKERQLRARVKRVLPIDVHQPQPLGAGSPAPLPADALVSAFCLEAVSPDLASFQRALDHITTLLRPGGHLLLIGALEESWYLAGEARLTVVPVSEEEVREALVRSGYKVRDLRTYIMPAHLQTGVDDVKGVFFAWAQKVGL

CN1CCCCC1Cn1cc(C(=O)c2cc([N+](=O)[O-])ccc2I)c2ccccc21 (configuration not stated)
inactive: Potency [1] | Potency [2] | Potency [3] | max response [4] 2.06% | max response [5] 6.42% | outcome [6] | outcome [7] | Potency [8] | Potency [9]

CCC(C)C1NC(=O)C2CCCN2C(=O)C(CC(C)C(=O)O)OC(=O)CCNC(=O)C(C)N(C)C(=O)C(C(C)C)N(C)C1=O (configuration not stated) (cyclo([X5]PI[NMeV][NMeA][βAla]); configuration not given here)
inactive: Potency [10] | Potency [1] | Potency [11] | Potency [2] | Potency [3] | max response [4] -24.2% | outcome [5] | Potency [8] | Potency [9]

CC1CCCC(O)CCC/C=C/c2cc(O)cc(O)c2C(=O)O1 (configuration not stated)
active: Potency [3] 11.3 µM
inactive: Potency [10] | max response [4] -5.57% | outcome [5] | Potency [8] | Potency [9]

COC(=O)C12C(=O)C(C)(O)C(=O)C1(C)C(C)=CC1C3(C=O)CCC(OC(C)=O)C(C)(C)C3CCC12C (configuration not stated)
inactive: Potency [1] | max response [4] -2.11% | max response [5] 6.36% | Potency [9]

C=C(C)[C@@]12O[C@@H]1[C@@]1(C)C(=C[C@H]2O)CC[C@@H](O)[C@@H]1C
inactive: Potency [10] | Potency [1] | Potency [11] | Potency [2] | Potency [3] | max response [4] -1.42% | outcome [5] | Potency [9]

C[C@]12CC[C@@H](O)C[C@@H]1CC[C@@H]1[C@@H]2CC[C@]2(C)C(=O)[C@@H](Br)C[C@@H]12
inactive: Potency [11] | max response [4] -20.8% | max response [5] 9.47% | outcome [6] | Potency [8] | Potency [9]
active: Potency [2] 6.49 µM | Potency [3] 10.3 µM

CCC(C)C1NC(=O)C(C(C)=O)=C1O (configuration not stated)
inactive: Potency [11] | max response [4] -9.18% | max response [5] -22.8% | outcome [6] inactive [at 92 µM] | Potency [8] | Potency [9]

CN1C(=O)[C@]23CC4C(C)(C)[C@@]5(C[C@@]41CN2CC[C@@]3(C)O)C(=O)Nc1c5ccc2c1OC=CC(C)(C)O2 (some centres not stated)
inactive: Potency [1] | Potency [2] | Potency [3] | max response [4] -5.32% | max response [5] 1.88% | Potency [8] | Potency [9]

CO[C@H]1C[C@H](O[C@H]2CC[C@]3(C=O)[C@H]4CC[C@]5(C)[C@@H](C6=CC(=O)OC6)CC[C@]5(O)[C@@H]4CC[C@]3(O)C2)O[C@H](C)[C@H]1O
active: Potency [1] 0.126 µM | Potency [2] 0.0399 µM | Potency [3] 0.0893 µM | Potency [4] 0.112 µM | Potency [5] 0.126 µM | Potency [8] 0.141 µM | Potency [9] 0.141 µM
inactive: Potency [11] | outcome [7] inactive [at 17.4 µM]

C#CC1(O)CCC2C3CCC4=CC(=O)CCC4=C3C=CC21C (configuration not stated)
inactive: max response [4] -2.47% | outcome [6] | Potency [9]
active: Potency [1] 2.91 µM | Potency [5] 6.51 µM | Potency [8] 1.12 µM

NCCCCCNC1(c2ccccc2)CCCCC1
inactive: Potency [11] | Potency [12] | max response [4] -4.91% | max response [5] -2.11% | outcome [6] | Potency [8] | Potency [9]

COc1ccc2c(c1)c(CCN(C)C)cn2S(=O)(=O)c1ccccc1
active: Potency [12] 15.1 µM
inactive: Potency [1] | Potency [11] | max response [4] 1.29% | max response [5] -1.74% | outcome [6] | outcome [7] | Potency [8] | Potency [9]

C/C=C1/CN2CC[C@]34C(=Nc5ccccc53)[C@@H]2C[C@@H]1[C@H]4C(=O)OC
inactive: Potency [11] | Potency [2] | Potency [3] | max response [4] 2.71% | max response [5] -1.68% | Potency [8] | Potency [9]

CCC1CN2CCc3cc(OC)c(OC)cc3C2CC1CC1=NCCc2cc(O)c(OC)cc21 (configuration not stated)
-74.9%: activity [13]
-6.3%: activity [16]
inactive: Potency [1] | Potency [11] | Potency [2] | max response [4] -0.358% | max response [5] -7.09% | outcome [6] inactive [at 17.4 µM] | Potency [8] | Potency [9]
-6.53%: activity [15]
-9.58% [at 29.8 µM]: activity change, negative = inhibition [14]

CN1C(=O)C(Cc2ccc3ccccc3c2)N=C(c2ccc(O)cc2)c2cc(Cl)ccc21 (configuration not stated)
inactive: Potency [11] | max response [4] -21.8% | max response [5] -24.1% | outcome [6] | Potency [9]

C[C@H]1CC[C@@H]2[C@@H](C)[C@H]3[C@H](C[C@H]4[C@@H]5CC=C6CC(O[C@@H]7O[C@H](CO)[C@@H](O)[C@H](O[C@@H]8O[C@H](CO)[C@@H](O)[C@H](O)[C@H]8O)[C@@H]7O[C@@H]7O[C@@H](C)[C@H](O)[C@@H](O)[C@H]7O)CC[C@]6(C)[C@H]5CC[C@]34C)N2C1 (some centres not stated)
inactive: outcome [1] inactive [at 9.29 µM] | max response [4] -16.5% | max response [5] 2.33% | outcome [7] inactive [at 9.27 µM] | activity change, negative = cytotoxicity [8] 8.23% [at 11.6 µM]

Oc1ccc2c(c1)C13CCCC[C@H]1[C@@H](C2)N(CC1CCC1)CC3
active: Potency [2] 23 µM | Potency [3] 23 µM
-7.17%: activity [16]
-13.8%: activity [15]
-7.63%: activity [13]
inactive: max response [4] -16.2% | max response [5] -12.4% | outcome [6] | Potency [8]
-6.87%: activity change, negative = inhibition [14]
